Consider 21 compounds from PubChem BioAssay.

As usually defined, the inhibition is the relative decrease from the control value, in per cent.

Structures are written as SMILES. A number with no mark means an inactive call. For part of these data: Measured potencies and affinities stand elsewhere. Activity calls are given as the source filed them. Unless noted, the rule behind the calls is not given here.

The nature of assay [1]: antimalarial activity against Dd2 strain (AID 2302;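 active = growth inhibition above 50% at the single 2 µM test dose, taken to imply half-maximal potency below 2 µM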;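 note: 0% = DMSO untreated growth and 100% = chloroquine plus artemisinin killed control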). The conditions noted are these: P. falciparum Dd2 in RBCs, LDH growth readout, 72 h; at 2 µM; active compounds read high.
Assay [2] in a line: HepG2 cytotoxicity, primary screen, cytotoxicity control for P. falciparum antimalarial project, cell-based, ATP luminescence (AID 2303;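 active = inhibition above 50%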;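 note: 0% = DMSO wells and 100% = digitonin-killed cells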). Particulars: HepG2 viability, 24-48 h, at 10 µM, active compounds read high.
Assay [3] has as its target L-lactate dehydrogenase (Plasmodium falciparum (isolate CDC / Honduras)) (UniProt Q27743). Nature of the assay: PfLDH activity inhibition – cell lysate, 3D7 strain, counter-screen for P. falciparum growth inhibition project (AID 2304).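 Note: 0% = vehicle and 100% = reference inhibitor.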 Particulars: P. falciparum 3D7 crude extract, LDH APAD/NBT absorbance; at 2 µM; active compounds read high. Background: A counterscreen serves to expose hits that act by an unwanted route or on another target.

Assay [4] is described as follows: inhibition of 3D7 malaria parasite growth – strain 3D7 (AID 2306).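 Note: 0% = DMSO wells and 100% = chloroquine plus artemisinin control wells.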 Particulars: P. falciparum 3D7 erythrocytic growth, LDH absorbance, 72 h; at 2 µM; active compounds read high.
In assay [5] the target is Calcium-dependent protein kinase 1 (Plasmodium falciparum (isolate 3D7)) (UniProt P62344). Nature of the assay: PfCDPK1 kinase inhibitors, biochemical, TCAMS library (AID 1159585; cut-off not given, nearly all actives have IC50 up to about 0.98 µM;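 note: inhibitors leave more ATP so luminescence rises with inhibition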). Particulars: recombinant PfCDPK1, Kinase-Glo ATP depletion luminescence. On the technique in general: Kinase-Glo measures the ATP left after a reaction by luminescence.
Sequence of Calcium-dependent protein kinase 1 (Plasmodium falciparum (isolate 3D7)) (P62344 whole entry, looked up): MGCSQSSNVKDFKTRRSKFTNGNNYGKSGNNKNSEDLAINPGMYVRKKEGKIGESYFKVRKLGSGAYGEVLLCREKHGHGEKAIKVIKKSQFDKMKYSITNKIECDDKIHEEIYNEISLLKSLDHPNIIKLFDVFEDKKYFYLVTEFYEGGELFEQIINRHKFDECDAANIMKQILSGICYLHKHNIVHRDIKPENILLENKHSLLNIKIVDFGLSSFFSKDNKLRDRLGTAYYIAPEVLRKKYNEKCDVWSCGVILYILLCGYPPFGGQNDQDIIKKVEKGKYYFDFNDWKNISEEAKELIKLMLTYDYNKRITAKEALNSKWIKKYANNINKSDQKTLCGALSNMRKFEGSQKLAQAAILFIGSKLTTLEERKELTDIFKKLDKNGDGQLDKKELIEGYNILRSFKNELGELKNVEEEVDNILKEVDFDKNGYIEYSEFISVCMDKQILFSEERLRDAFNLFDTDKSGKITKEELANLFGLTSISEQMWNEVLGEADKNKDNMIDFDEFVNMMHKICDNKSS
Assay [6] deals with Plasmodium falciparum protein kinase 6 (PK6, PF3D7_1337100) (UniProt Q8IDW1). Nature of the assay: PfPK6 kinase inhibitors, biochemical, TCAMS library (AID 1159586). The conditions noted are these: recombinant PfPK6, Kinase-Glo ATP depletion luminescence.
Sequence of Plasmodium falciparum protein kinase 6 (PK6, PF3D7_1337100) (Q8IDW1 1-305): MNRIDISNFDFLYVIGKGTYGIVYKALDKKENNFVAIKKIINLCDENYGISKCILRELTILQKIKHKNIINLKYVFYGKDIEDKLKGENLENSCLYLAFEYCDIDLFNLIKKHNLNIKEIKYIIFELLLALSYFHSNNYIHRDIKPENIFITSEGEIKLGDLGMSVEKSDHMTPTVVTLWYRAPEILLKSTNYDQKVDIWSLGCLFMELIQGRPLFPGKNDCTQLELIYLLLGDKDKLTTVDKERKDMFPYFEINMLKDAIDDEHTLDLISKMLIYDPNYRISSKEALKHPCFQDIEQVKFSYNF
In assay [7] the target is Protein kinase 7 (PK7), Plasmodium falciparum 3D7 (PF3D7_0213400) (UniProt Q7YTF7). Nature of the assay: inhibition of Plasmodium PK7 catalytic activity – biochemical, TCAMS antimalarial set, Kinase-Glo luminescence (AID 1159587). Particulars: recombinant PfPK7, Kinase-Glo ATP depletion luminescence.
Sequence of Protein kinase 7 (PK7), Plasmodium falciparum 3D7 (PF3D7_0213400) (Q7YTF7 1-343): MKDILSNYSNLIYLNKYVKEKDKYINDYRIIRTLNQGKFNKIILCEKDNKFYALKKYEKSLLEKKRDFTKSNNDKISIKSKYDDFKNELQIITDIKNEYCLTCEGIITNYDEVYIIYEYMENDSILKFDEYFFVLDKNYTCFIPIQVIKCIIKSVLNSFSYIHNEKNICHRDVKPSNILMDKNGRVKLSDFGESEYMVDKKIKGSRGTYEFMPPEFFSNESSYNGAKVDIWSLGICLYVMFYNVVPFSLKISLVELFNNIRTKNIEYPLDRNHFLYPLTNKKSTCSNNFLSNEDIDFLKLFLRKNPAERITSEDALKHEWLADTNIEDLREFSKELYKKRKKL
For assay [8], the target named is Calcium-dependent protein kinase 4 (Plasmodium falciparum (isolate 3D7)) (UniProt Q8IBS5). Nature of the assay: PfCDPK4 kinase inhibitors, biochemical, TCAMS library (AID 1159588; cut-off not given, nearly all actives have IC50 up to about 0.91 µM). Particulars: recombinant PfCDPK4, Kinase-Glo ATP depletion luminescence.
Sequence of Calcium-dependent protein kinase 4 (Plasmodium falciparum (isolate 3D7)) (Q8IBS5 whole entry, looked up): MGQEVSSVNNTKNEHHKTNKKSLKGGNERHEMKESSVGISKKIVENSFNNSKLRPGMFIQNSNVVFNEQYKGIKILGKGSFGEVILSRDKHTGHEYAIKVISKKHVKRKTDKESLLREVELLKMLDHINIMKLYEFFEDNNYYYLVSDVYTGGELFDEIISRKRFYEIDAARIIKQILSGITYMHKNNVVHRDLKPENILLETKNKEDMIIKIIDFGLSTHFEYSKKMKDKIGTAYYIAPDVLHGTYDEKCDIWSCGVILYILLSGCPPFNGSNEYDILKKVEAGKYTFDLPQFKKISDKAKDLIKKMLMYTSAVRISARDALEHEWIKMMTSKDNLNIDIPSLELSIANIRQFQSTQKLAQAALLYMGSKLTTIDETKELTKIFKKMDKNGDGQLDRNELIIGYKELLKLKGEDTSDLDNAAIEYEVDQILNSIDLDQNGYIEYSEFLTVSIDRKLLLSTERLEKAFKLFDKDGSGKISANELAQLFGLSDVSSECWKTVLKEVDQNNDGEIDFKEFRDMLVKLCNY

Sequence of L-lactate dehydrogenase (Plasmodium falciparum (isolate CDC / Honduras)) (Q27743 whole entry, looked up): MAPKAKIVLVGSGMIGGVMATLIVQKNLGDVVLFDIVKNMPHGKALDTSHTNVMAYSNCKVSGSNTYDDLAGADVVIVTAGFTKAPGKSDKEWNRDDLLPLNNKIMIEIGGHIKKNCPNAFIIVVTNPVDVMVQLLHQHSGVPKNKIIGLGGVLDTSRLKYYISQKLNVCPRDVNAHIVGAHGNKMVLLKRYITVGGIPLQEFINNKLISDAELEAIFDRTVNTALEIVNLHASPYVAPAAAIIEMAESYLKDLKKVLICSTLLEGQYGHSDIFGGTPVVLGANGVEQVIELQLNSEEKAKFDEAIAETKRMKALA

As to `O=C(Nc1ccc(F)cc1)NC1CCN(c2ccnc3ccccc23)C1` (stereo not drawn), the values for the growth inhibition in assay [1] and in assay [4] were 2% and 92% (active), respectively. Also, the values for the inhibition in assay [2] and in assay [3] were 9% and -2%, respectively. In addition, the result in assay [5], in assay [6], in assay [7] and in assay [8] was inactive.
Consider `COc1ccc(Nc2nccc(N3CCC(NC(=O)c4cccc(NC(C)=O)c4)C3)n2)cc1` (stereo not drawn), for which the results for the growth inhibition in assay [1] and in assay [4] were 84% (active) and 92% (active), respectively. In addition, the inhibition in assay [2] is -3%; in assay [3], -5%. Also, the result in assay [5], in assay [6], in assay [7] and in assay [8] was inactive.
For the compound `Clc1ccc(Cn2nc(Br)nc2Br)c(Cl)c1`, the growth inhibition in assay [1] and in assay [4] was 96% (active) throughout. The inhibition in assay [2] is 4%; in assay [3], 2%. The result in assay [5], in assay [6], in assay [7] and in assay [8] was inactive.
As for `CC1CCCCN1CCCNc1ncc2c(-c3ccc(NC(=O)Nc4cc(C(F)(F)F)ccc4F)c(F)c3)nn(C)c2n1` (stereo not drawn), the growth inhibition in assay [1] is 97% (active); in assay [4], 101% (active). Further, the inhibition in assay [2] is 27%; in assay [3], 2%. Also, the result in assay [5], in assay [6], in assay [7] and in assay [8] was inactive.
With `CCN1CCN(CCCNc2ccnc3cc(Cl)ccc23)CC1`, the growth inhibition in assay [1] was 77% (active); in assay [4], 101% (active). The inhibition in assay [2] is 7%; in assay [3], 2%. Besides, the outcome in assay [5], in assay [6], in assay [7] and in assay [8] was inactive.
For the compound `Cc1cc(NN=CC=Cc2ccccc2)c2cc(F)ccc2n1`, the growth inhibition in assay [1] is 36%; in assay [4], 101% (active). Further, the figures for the inhibition in assay [2] and in assay [3] were 8% and -2%, respectively. Also, the result in assay [5], in assay [6], in assay [7] and in assay [8] was inactive.
Consider `O=C(CSc1nc(-c2ccccc2Cl)ns1)Nc1ccc2c(c1)OCO2`, for which the growth inhibition in assay [1] is 77% (active); in assay [4], 93% (active). Besides, the figures for the inhibition in assay [2] and in assay [3] were -8% and -5%, respectively. The result in assay [5], in assay [6], in assay [7] and in assay [8] was inactive.
In the case of `Cc1noc(=O)c2ccc(NC(=O)C(O)(CSc3ccccc3)CC(C)C)cc12` (stereo not drawn), the growth inhibition was 89% (active) in assay [1] and 99% (active) in assay [4]. Besides, the inhibition in assay [2] was -15%; in assay [3], 0%. In addition, the result in assay [5], in assay [6], in assay [7] and in assay [8] was inactive.
Consider `COC(=O)C(Cc1ccccc1)C(CSCc1ccc(OC)cc1)C(=O)N[C@@H](C(=O)OC(C)(C)C)c1ccc(C(C)(C)C)cc1` (stereo partly drawn), for which the growth inhibition in assay [1] was 44%; in assay [4], 93% (active). The inhibition in assay [2] was -1%; in assay [3] it was 2%. Also, the result in assay [5], in assay [6], in assay [7] and in assay [8] was inactive.
Take `COc1ccc2nccc([C@@H](O)CN3CCC(NC(=O)C(=Cc4ccc(Cl)cc4Cl)c4ccc(-c5ccccc5)cc4)CC3)c2c1`: the growth inhibition is 98% (active) in assay [1] and 100% (active) in assay [4]. The figures for the inhibition in assay [2] and in assay [3] were 1% and -2%, respectively. Also, the outcome in assay [5], in assay [6], in assay [7] and in assay [8] was inactive.
Regarding `CS(=O)(=O)CCNCc1nc(-c2ccc3c(Nc4ccc(Oc5ccccn5)cc4)ccnc3c2)cs1`, the growth inhibition was 89% (active) in assay [1] and 100% (active) in assay [4]. Moreover, the results for the inhibition in assay [2] and in assay [3] were 9% and -1%, respectively. Besides, the outcome in assay [5], in assay [6], in assay [7] and in assay [8] was inactive.
Consider `CCN1CCN(c2cc(C)c3cc(NC(=O)c4ccc(N(CC)CC)cc4)ccc3n2)CC1`, for which the growth inhibition in assay [1] is 41%; in assay [4] it was 95% (active). Besides, the inhibition in assay [2] was 38%; in assay [3], 1%. Besides, the outcome in assay [5], in assay [6], in assay [7] and in assay [8] was inactive.
With `CC(C)(C)c1cc([N+](=O)[O-])cc(C(=O)Nc2ccccc2C(F)(F)F)c1O`, the growth inhibition in assay [1] was 99% (active); in assay [4] it was 96% (active). Further, the inhibition in assay [2] is 74% (active); in assay [3], 5%. Also, the result in assay [5], in assay [6], in assay [7] and in assay [8] was inactive.
Turning to `COc1ccc(NC(=O)c2c(NC(=O)c3cccs3)sc3c2CCCC3)cc1`, the growth inhibition in assay [1] is 4%; in assay [4] it was 97% (active). Besides, the results for the inhibition in assay [2] and in assay [3] were 4% and 1%, respectively. Moreover, the outcome in assay [5], in assay [6], in assay [7] and in assay [8] was inactive.
Take `Clc1ccc2c(NCCc3ccccc3)ccnc2c1`: the growth inhibition was 99% (active) in assay [1] and 93% (active) in assay [4]. Also, the inhibition is 31% in assay [2] and -3% in assay [3]. Moreover, the result in assay [5], in assay [6], in assay [7] and in assay [8] was inactive.
Turning to `Cc1cc(N2C(N)=NC(N)=NC2(C)C)ccc1Cl`, the figures for the growth inhibition in assay [1] and in assay [4] were -2% and 95% (active), respectively. In addition, the inhibition is 66% (active) in assay [2] and -5% in assay [3]. Also, the result in assay [5], in assay [6], in assay [7] and in assay [8] was inactive.
`COc1ccc(NS(=O)(=O)c2cccc(C(=O)Nc3ccc(C(F)(F)F)cc3)c2)cc1N1CCN(CC(C)C)CC1`: the growth inhibition in assay [1] was 4%; in assay [4] it was 94% (active). Moreover, the inhibition in assay [2] was 5%; in assay [3], 2%. Besides, the outcome in assay [5], in assay [6], in assay [7] and in assay [8] was inactive.
Regarding `Cc1c(C(=O)[C@@H]2C[C@H]2CN2CCC(N3CCCCC3)CC2)sc2ccccc12`, the growth inhibition was 19% in assay [1] and 94% (active) in assay [4]. In addition, the inhibition in assay [2] is 35%; in assay [3], -1%. The outcome in assay [5], in assay [6], in assay [7] and in assay [8] was inactive.
Regarding `CC(=O)Nc1ccc(C(=O)Nc2ccc(-c3cccc(-c4nc5ccc(F)cc5[nH]4)c3)cc2)cn1`, the results for the growth inhibition in assay [1] and in assay [4] were 84% (active) and 100% (active), respectively. Besides, the inhibition in assay [2] was 13%; in assay [3], -2%. The outcome in assay [5], in assay [6], in assay [7] and in assay [8] was inactive.
As to `CCOc1cc(Cl)c(C(C)NC(=O)c2cccc(OC)c2)cc1OCC` (stereo not drawn), the growth inhibition in assay [1] was 92% (active); in assay [4], 98% (active). Moreover, the figures for the inhibition in assay [2] and in assay [3] were 29% and 6%, respectively. The result in assay [5], in assay [6], in assay [7] and in assay [8] was inactive.
As to `CCOc1ccccc1C1CCN(CCCCNC(=O)c2ccc(NC(=O)c3ccc(Cl)cc3)cc2)CC1`, the growth inhibition was 27% in assay [1] and 95% (active) in assay [4]. The figures for the inhibition in assay [2] and in assay [3] were 13% and 1%, respectively. In addition, the result in assay [5], in assay [6], in assay [7] and in assay [8] was inactive.
